Among the data in PubChem BioAssay are inhibition values, retold here.

Values without a mark were called inactive. The rule behind the calls is not given here.

The target of this experiment is Pantothenate synthetase (Mycobacterium tuberculosis (strain ATCC 25618 / H37Rv)) (UniProt P9WIL5). As to the kind of experiment: Recombinant Mtb pantothenate synthetase (PanC) inhibitors, coupled enzyme, confirmatory (AID 375).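 Note: 0% = full reaction with vehicle and 100% = no enzyme background.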 Conditions: coupled enzyme assay; at 10 µM, hits give high values.
Pantothenate synthetase (Mycobacterium tuberculosis (strain ATCC 25618 / H37Rv)), sequence (P9WIL5 whole entry, looked up): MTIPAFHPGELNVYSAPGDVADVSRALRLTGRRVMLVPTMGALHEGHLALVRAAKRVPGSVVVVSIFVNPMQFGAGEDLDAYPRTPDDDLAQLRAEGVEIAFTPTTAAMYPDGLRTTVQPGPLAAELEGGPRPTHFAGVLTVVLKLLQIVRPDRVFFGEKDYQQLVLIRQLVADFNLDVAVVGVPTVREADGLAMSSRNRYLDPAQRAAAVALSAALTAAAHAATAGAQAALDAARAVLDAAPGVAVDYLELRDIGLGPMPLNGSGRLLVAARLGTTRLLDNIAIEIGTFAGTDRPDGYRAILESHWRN
On to `COc1ccccc1OCc1ccc(C(=O)N2CCN(C(=O)c3ccco3)CC2)cc1`, for which the inhibition is 1%. Turning to `Cc1cc(C)cc(OCCCC(=O)O)c1`, the inhibition was 4%. The same measure for `CC1CCc2nn(CC(=O)N3CCN(C(=O)c4ccco4)CC3)cc2C1` (stereo not given): 10%; for `O=C1CN(Cc2ccccc2)C(=NCc2ccco2)S1`: 0%. With `CCOc1ccccc1-n1nnnc1SCC(=O)Nc1cc2oc3ccccc3c2cc1OC` the figure was 0%; with `COc1cccc(C2C(C(=O)c3cccs3)=C(O)C(=O)N2CCCn2ccnc2)c1OC` (stereo not given), 0%.

For the compound `O=C(O)c1cc2c([nH]c1=O)CCCC2`, the inhibition is 8%. With `COC(=O)c1[nH]c2ccc(C)cc2c1NC(=O)CN1CCC(C)CC1` the figure was 0%; with `CCOC(=O)c1c(NC(=O)Cn2c(=O)oc3ccccc32)oc(C)c1C(C)=O`, 0%. With `COc1ccc(S(=O)(=O)Cc2ccc(C(=O)N3CCOCC3)o2)cc1`, the inhibition is 7%. The same measure for `COc1ccc2c(c1)C(C)=CC(C)(C)N2C(=O)C(C)N1C(=O)c2ccccc2C1=O` (stereo not given): 4%.

Regarding `O=C(Cn1ccc2ccccc2c1=O)Nc1ccc2c(c1)OCO2`, the inhibition was 6%. With `CCS(=O)(=O)NCCc1cc2c(OC)ccc(OC)c2[nH]c1=O`, the inhibition was 3%. As for `CCCn1c(SCC(=O)NC(=O)NCc2ccco2)n[nH]c1=O`, the inhibition is 0%. Regarding `CCC(=O)N1CCc2cc(Br)cc(S(=O)(=O)C3(C(=O)OC)CC3)c21`, the inhibition is 0%. With `Cc1cc(C(=O)Cn2cncn2)c(C)n1CCc1ccc(F)cc1` the figure was 1%; with `O=C(c1cnsn1)N1CCN(c2ccccn2)CC1`, 0%; with `C=CCN(C(=O)CNC(=O)c1ccco1)C(C(=O)NC1CCCCC1)c1ccccc1F` (stereo not given), 0%. With `O=C(O)c1cccc(CN2C(=O)SC(Nc3ccccc3)C2=O)c1` (stereo not given) the figure was 4%. With `CC1(C)CC(=O)C(C=NCCc2ccc(S(N)(=O)=O)cc2)=C(O)C1` the figure was 0%. As for `COCCNC(=O)NC(=O)COC(=O)Cc1ccc2c(c1)OCCO2`, the inhibition is 4%. With `O=C(CP(=O)(c1ccccc1)c1ccccc1)N1CCCCC1` the figure was 6%; with `CCCCC(O)(C(NC=O)C(=O)OC)C(F)(F)F` (stereo not given), 2%; with `CCN1C(=O)/C(=C2\C=Cc3ccccc3N2CC)OC1=S`, 11%. With `Cc1nc2ccc(S(=O)(=O)NCC(=O)N3CCc4ccccc4C3)cc2s1` the figure was 2%. For the compound `CCCCOc1ccc(NC(=O)Cn2c(=O)ccc3c(C)cc(C)nc32)cc1`, the inhibition is 3%.

For the compound `O=C(Cc1ccccc1)Nc1ccc(CN2CCOCC2)cc1`, the inhibition was 0%.

With `FC(F)(F)c1ccc(Sc2nnc(-c3cccs3)n2CC2CCCO2)nc1` (stereo not given), the inhibition was 0%. With `C(#Cc1ccccc1)Cn1nnc2ccccc21` the figure was 0%; with `COC(=O)c1cc(S(=O)(=O)N2CCC(C)CC2)ccc1F`, 6%; with `Nn1c(SCC(=O)Nc2ccc3c(c2)OCCO3)nnc1C(F)(F)F`, 4%. In the case of `Cc1nc2ccccc2c2oc(C(=O)NCCCN3CCCC3=O)cc12`, the inhibition is 7%. The same measure for `O=C(Nc1ccc(F)cc1)N(Cc1ccco1)Cc1cc2cc3c(cc2[nH]c1=O)OCO3`: 0%; for `COc1cc2c(=O)n(Cc3ccccc3)c(=O)n(CC(=O)NCc3ccco3)c2cc1OC`: 7%; for `COCCNC(=O)CN1CCC(NC(=O)Nc2ccc(C(F)(F)F)cc2)CC1`: 4%. With `CC1=NC(Nc2nc(C)c3ccccc3n2)=NC(C)(C)C1` the figure was 0%; with `O=C(Nc1cccnc1)c1cccc(NC(=O)c2ccco2)c1`, 0%. The same measure for `O=C1c2ccccc2C(=O)N1CCCn1nnc(-c2ccc(N3CCOCC3)cc2)n1`: 3%; for `O=C(O)CCc1ccc(-c2ccc(F)cc2)n1CC(=O)O`: 0%. Regarding `CN(c1ccccc1C(N)=O)S(=O)(=O)c1ccccc1`, the inhibition was 10%.

In general, inhibition refers to the relative decrease from the control value, in per cent.
